From PubChem BioAssay (NCATS)
Results filed as inconclusive are left out. Active and inactive are the calls of the source. Unless noted, how the calls were made is not given here.

What was measured:
[1] = qHTS Assay for Identifying Gametocytocidal Compounds (AID 743244; active means well fitted curve in the direction sought with a large enough effect; an effect the other way counts as inactive or inconclusive; further: potency means the concentration at half of the fitted maximal effect;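 on max response: on the % scale 0 is the no-effect control and ±100 the full control effect; actives lower the fluorescent signal which means gametocytes are killed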); conditions: P. falciparum 3D7 stage III-V gametocytes, alamarBlue, 72 h; max response: stronger effect = lower value
Summary of the method: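 A resazurin-based viability read-out was applied to mature P. falciparum gametocytes: 72 h compound treatment, then 24 h dye incubation, with falling fluorescence signalling gametocytocidal effect.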

[2] = qHTS profiling for inhibitors of Plasmodium falciparum (3D7) proliferation (AID 743322);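 further: infected erythrocytes exposed to compound for 72 h before lysis; 100% = DMSO vehicle wells and 0% = 0.29 µM artemisinin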; conditions: P. falciparum 3D7 proliferation; at 28.7 µM (top of the series)
Summary of the method: (§1)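 Parasite DNA was quantified by SYBR Green I fluorescence (ex 485, em 535 nm) after overnight lysis in saponin/Triton buffer at room temperature. Cultures at 0.3% parasitemia and 2.5% hematocrit were first exposed to compound for 72 h at 37 C; signals were normalised to artemisinin (0.29 uM) and vehicle wells.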

[3] = qHTS profiling for inhibitors of Plasmodium falciparum (DD2) proliferation (AID 743323); conditions: lower = more inhibition; at 28.7 µM (top of the series)
Summary of the method: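 SYBR Green fluorescence (ex 485, em 535 nm) of lysed cultures gives parasite DNA content; wells normalized to artemisinin (0.29 uM) and DMSO controls. Infected red cells: 0.3% parasitemia, 2.5% hematocrit, 72 h, 37 C.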

[4] = qHTS profiling for inhibitors of Plasmodium falciparum (HB3) proliferation (AID 743324; active means well fitted curve in the direction sought with a large enough effect; an effect the other way counts as inactive or inconclusive;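 further: 100% = DMSO vehicle wells and 0% = artemisinin-treated control wells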); conditions: Plasmodium falciparum HB3 blood-stage proliferation; at 28.7 µM (top of the series)
Summary of the method: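 SYBR Green fluorescence (485 ex/535 em) of lysed cultures, incubated overnight at room temperature in the dark, quantifies parasite DNA. Infected erythrocytes at 0.3% parasitemia and 2.5% hematocrit were exposed 72 h; values normalized to DMSO and 0.29 uM artemisinin controls.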

[5] = qHTS profiling of the MIPE4 collection as inhibitors of Plasmodium falciparum (3D7) proliferation (AID 743344);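 further: scaled between DMSO vehicle wells and 0.29 µM artemisinin as full inhibition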; conditions: P. falciparum 3D7 in erythrocytes, SYBR Green DNA fluorescence, 72 h; at 28.5 µM (top of the series) unless noted
Summary of the method: as §1

[6] = qHTS profiling of the MIPE4 collection as inhibitors of Plasmodium falciparum (DD2) proliferation (AID 743345); conditions: P. falciparum Dd2 in erythrocytes, SYBR Green DNA, 72 h; at 28.5 µM (top of the series) unless noted
Summary of the method: as §1

[7] = qHTS profiling of the MIPE4 collection as inhibitors of Plasmodium falciparum (DD2) proliferation (Rep 2) (AID 743346); conditions: P. falciparum Dd2 in erythrocytes, SYBR Green DNA, 72 h; at 28.5 µM (top of the series) unless noted
Summary of the method: as §1

[8] = qHTS profiling of the MIPE4 collection as inhibitors of Plasmodium falciparum (HB3) proliferation (AID 743347);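 further: plate controls were DMSO vehicle wells for no effect and artemisinin wells for full effect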; conditions: P. falciparum HB3 in erythrocytes, SYBR Green DNA, 72 h; at 28.5 µM (top of the series) unless noted
Summary of the method: as §1

[9] = High-throughput drug toxicity screening in the BPDCN cell line Gen2.2 (AID 1224824); conditions: Gen2.2 BPDCN cells; at 45.8 µM (top of the series) unless noted;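 further: cells exposed to compounds for 48 h before reading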
Summary of the method: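 CellTiter-Glo luminescence read after 48 h compound exposure at 37 C defines viability; percent activity set with DMSO as 100% and bortezomib (9.2 uM final) as 0%. 500 exponentially growing cells per well, RPMI plus 10% FBS.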

[10] = High-throughput drug toxicity screening in the BPDCN cell line Cal-1 (AID 1224825); conditions: Cal-1 BPDCN cell viability, qHTS; at 45.8 µM (top of the series) unless noted
Summary of the method: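 CellTiter-Glo luminescence after 48 h compound exposure; percent activity scaled with DMSO as 100% and bortezomib (9.2 uM final) as 0%. Cal-1 cells seeded at 500/well in RPMI, 10% FBS, no phenol red.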

[11] = qHTS for compounds that reverse cellular toxicity of Amyloid beta (A-beta) peptide in yeast: LOPAC Validation Assay (AID 720559; active means well fitted curve in the direction sought with a large enough effect; an effect the other way counts as inactive or inconclusive;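 further: plate controls were DMSO for no effect and equimolar ferric chloride plus clioquinol rescue for full effect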)
Summary of the method: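 Rescue of A-beta toxicity was scored as yeast growth by 600 nm absorbance after 48 hr at 30 C with compound. Normalization used DMSO (negative) and equimolar ferric chloride plus clioquinol (positive).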

[12] = qHTS for Activators of Parkin Expression: LOPAC Validation Assay (NLuc Reporter) (AID 720572; active means well fitted curve in the direction sought with a large enough effect; an effect the other way counts as inactive or inconclusive)
Summary of the method: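 NLuc signal, read 10 min after reagent and following a prior FLuc read, is normalized to DMSO (0) and positive controls (100%). Cells: neuronal Parkin-promoter coincidence reporter line; compounds tested 7-point, 24 h, 37 C, 5% CO2.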

[13] = qHTS for Activators of Parkin Expression: LOPAC Validation Assay (FLuc Reporter) (AID 720573; active means well fitted curve in the direction sought with a large enough effect; an effect the other way counts as inactive or inconclusive; further: potency means the concentration at half of the fitted maximal effect); conditions: Cell line, PRKN promoter firefly luciferase reporter
Summary of the method: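 FLuc signal from Parkin-promoter coincidence reporter neuronal cells, normalized to DMSO and positive control (100%). Cells (1,500/well) pre-incubated 24 h, then exposed to LOPAC compounds in 7-point dose response for 24 h at 37 C, 5% CO2.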

[14] = target: T1, Hexokinase-4 (Homo sapiens) + Glucokinase regulatory protein (Homo sapiens) (UniProt P35557+Q14397); test: qHTS assay for inhibitors of recombinant human GCK-GKRP interaction: Diaphorase-coupled assay (AID 743205; active means well fitted curve in the direction sought with a large enough effect; an effect the other way counts as inactive or inconclusive)
Summary of the method: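 A kinetic fluorescence read (Ex 525/Em 590 nm, every minute for 30 minutes) tracked resorufin from a G6PDH-diaphorase coupled GCK reaction. It contained 10 nM GST-GCK, 10 nM FLAG-GKRP, 5 mM glucose, 0.4 mM ATP in Hepes pH 7.6. Normalized to with/without-enzyme DMSO controls.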

[15] = target: T1, Hexokinase-4 (Homo sapiens) + Glucokinase regulatory protein (Homo sapiens); test: qHTS assay for inhibitors of recombinant human GCK-GKRP interaction: ADP-Glo assay (AID 743206; active means well fitted curve in the direction sought with a large enough effect; an effect the other way counts as inactive or inconclusive;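 further: plate controls were DMSO plus enzyme for no effect and no enzyme for full effect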)
Summary of the method: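 Pin-transferred compounds meet a 15 nM GST-GCK/15 nM FLAG-GKRP/2 uM S6P mix (dispense concentrations). ATP is then added to 0.4 mM final with 5 mM glucose, and the reaction runs 60 min at room temperature. ADP is quantified luminescently.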

[16] = target: T1, Hexokinase-4 (Homo sapiens) + Glucokinase regulatory protein (Homo sapiens); test: qHTS assay for inhibitors of recombinant human GCK-GKRP interaction: HTRF assay (AID 743207; active means well fitted curve in the direction sought with a large enough effect; an effect the other way counts as inactive or inconclusive;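 further: 0% = DMSO with GCK present and -100% = DMSO wells lacking GCK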)
Summary of the method: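 After 60 min equilibration at room temperature with anti-FLAG XL665 and anti-GST antibodies, FRET ratio (665/615 nm, excitation 320 nm) was read. Proteins: GST-GCK and FLAG-GKRP, each 5 nM, plus 2 uM S6P, pH 7.1 buffer; GCK-free wells define minimum signal.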

T1 sequence (P35557 whole entry, looked up): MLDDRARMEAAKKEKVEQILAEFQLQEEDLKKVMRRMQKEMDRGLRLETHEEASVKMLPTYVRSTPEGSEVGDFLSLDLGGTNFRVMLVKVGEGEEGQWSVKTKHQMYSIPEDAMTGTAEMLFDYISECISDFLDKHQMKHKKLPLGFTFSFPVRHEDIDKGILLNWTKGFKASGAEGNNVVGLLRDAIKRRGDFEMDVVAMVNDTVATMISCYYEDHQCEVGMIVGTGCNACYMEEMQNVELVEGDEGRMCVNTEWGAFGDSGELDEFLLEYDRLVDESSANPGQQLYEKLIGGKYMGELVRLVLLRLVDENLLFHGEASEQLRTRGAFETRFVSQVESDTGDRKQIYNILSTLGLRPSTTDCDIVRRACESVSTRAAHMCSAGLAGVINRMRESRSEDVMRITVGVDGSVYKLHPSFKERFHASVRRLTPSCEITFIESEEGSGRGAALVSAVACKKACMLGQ
T1 sequence (Q14397 whole entry, looked up): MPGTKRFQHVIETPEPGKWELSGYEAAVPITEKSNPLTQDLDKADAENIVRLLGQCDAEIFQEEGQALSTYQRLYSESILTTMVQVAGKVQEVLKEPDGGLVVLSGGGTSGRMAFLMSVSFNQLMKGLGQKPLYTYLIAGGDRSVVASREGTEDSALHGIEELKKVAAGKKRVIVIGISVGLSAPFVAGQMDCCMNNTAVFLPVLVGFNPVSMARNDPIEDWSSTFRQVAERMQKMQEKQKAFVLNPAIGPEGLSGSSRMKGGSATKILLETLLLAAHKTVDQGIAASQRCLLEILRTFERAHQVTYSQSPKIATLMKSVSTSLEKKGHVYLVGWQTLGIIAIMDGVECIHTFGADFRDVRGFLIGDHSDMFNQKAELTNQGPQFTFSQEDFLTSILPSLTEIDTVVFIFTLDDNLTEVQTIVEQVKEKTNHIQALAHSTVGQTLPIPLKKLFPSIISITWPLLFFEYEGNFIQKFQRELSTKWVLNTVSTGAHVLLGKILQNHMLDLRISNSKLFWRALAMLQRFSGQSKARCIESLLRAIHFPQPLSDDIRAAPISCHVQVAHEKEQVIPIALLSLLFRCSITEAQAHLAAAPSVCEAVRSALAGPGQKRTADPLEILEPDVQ

Row | Structure (SMILES) | max response [1] | remaining parasite growth % (stronger effect = lower value) [2] | activity, percent of control [3] | remaining proliferation (% of control), lower = more inhibition [4] | parasite growth, % of DMSO control [5] | parasite growth remaining, % of DMSO control (lower = more inhibition) [6] | parasite growth, % of control (lower = inhibition) [7] | growth, % of control [8] | cell viability, % of control (lower = more cytotoxic) [9] | viability (% of control) [10] | Potency [1] | outcome [11] | outcome [12] | Potency [13] | outcome [14] | outcome [15] | outcome [16]
1 | COc1ccc(C=Cc2cc(OC)c(OC)c(OC)c2)cc1O | 18.2% (inactive) | 92% | 104% | 84.7% | 36% | 21.1% | 44% | 22.3% | 10.8% | 8.52% | – | – | – | – | – | – | –
2 | CC(C)(O)CCc1ccc(OCc2cc(-c3cccc(OC(F)F)c3)c3ncccc3c2)cc1 | 9.3% (inactive) | 37.5% | 37.1% | 15.5% | 111% | 93% | 102% | 102% | 132% | 75.3% | – | – | – | – | – | – | –
3 | COc1cc2ncn(-c3cc(OCc4ccccc4C(F)(F)F)c(C(N)=O)s3)c2cc1OC | 18.7% (inactive) | 18.7% | 43.8% | 13% | 41.3% | 65% | 44.3% | 35.9% | 43.1% | 4.46% | – | – | – | – | – | – | –
4 | CCOC(=O)C1=C(C)NC2=C(C(=O)CC(C)(C)C2)C1c1ccc(-c2ccccc2)cc1 (stereo not given) | – | – | – | – | – | – | – | – | 5.24% | 4.47% | – | – | – | – | – | – | –
5 | Cc1cc(Nc2cc(N3CCN(C)CC3)nc(Sc3ccc(NC(=O)C4CC4)cc3)n2)n[nH]1 | – | 39.3% | 68.3% | 9.14% | 11.5% | 16% | 22.4% | 2.93% | 36.4% | 12.3% | 23.5 µM (active) | – | – | – | – | – | –
6 | CC(=O)OCC(=O)[C@@]1(O)[C@H](C)C[C@H]2[C@@H]3C=C(C)C4=Cc5c(cnn5-c5ccccc5)C[C@]4(C)[C@@H]3[C@@H](O)C[C@@]21C | -18.2% (inactive) | -0.774% | -0.0557% | -1.72% | 6.78% | 6.63% | 21.4% | 10.8% | 102% | 45.8% | – | – | – | – | – | – | –
7 | COc1ccc(CC2SC(=O)NC2=O)cc1C(=O)NCc1ccc(C(F)(F)F)cc1 (stereo not given) | 16.4% (inactive) | 90.2% | 93.1% | 54.2% | 32.5% | 91.4% | 56.9% | 55.5% | 96% | 84.9% | – | – | – | – | – | – | –
8 | O=c1[nH]nc(Sc2ncc([N+](=O)[O-])s2)n1-c1ccc2c(c1)OCCO2 | – | 21% | 65.9% | 3.82% | 59.7% | 64.7% | 60.1% | 62.4% | 3.22% | 2.62% | 7.43 µM (active) | – | – | – | – | – | –
9 | O=c1c2ccccc2nc2n1CCc1c-2[nH]c2ccccc12 | 16.8% (inactive) | – | – | – | 85.9% | 88.1% | 167% | 85.6% | 35% | 72.9% | – | inactive | inactive | 0.82 µM (active) | inactive | inactive | inactive
